# Test results: PubChem BioAssay AID2717 (Broad Institute, 2010)
# Among all 300,000 compounds or so, about 3,200 (1.1%) were called active. The sample holds actives, similar compounds and a random draw of the others, so the mix is not that of the screen. A number with no mark means an inactive call. Rule as the data show it: active = inhibition above about 75%; inconclusive = no clear call, values can overlap the other calls; inactive = below that; tested in HMLE shEcad cells.
# Assay: growth suppression of cancer stem-like cells – cell-based, luminescence, primary screen (AID 2717)
# Conditions: cancer stem cell-like cells viability, at 7.5 µM, active compounds read high
row,SMILES,inhibition
1,COc1cccc(NC(=O)COC(=O)c2ccc3ccccc3n2)c1,-12.4%
2,COc1cc(OC)cc(-c2nnc(N(C)C(=O)c3ccncc3)s2)c1,-13.2%
3,Cn1c(N)c(C(=O)COC(=O)c2cccc(S(=O)(=O)N3CCOCC3)c2)c(=O)n(C)c1=O,8.64%
4,CC(=O)c1ccc(NC(=O)CSc2nc3ccccc3c(=O)n2CCCN2CCOCC2)cc1,-2.25%
5,CC(=O)N(C1=C(Cl)C(=O)c2ccccc2C1=O)c1ccc(C(=O)O)cc1,102% (active)
6,Oc1ccccc1CN1CCN(C(c2ccccc2)c2ccccc2)CC1,28.7%
7,O=C(CCc1ccccc1)Nc1ncc([N+](=O)[O-])s1,23.5%
8,CCc1cc2c(N3CCN(c4nnc(CC)s4)CC3)ncnc2s1,1.61%
9,O=C(COC(=O)/C=C/c1cccc(Cl)c1)NCc1cccs1,2.73%
10,COc1ccc(S(=O)(=O)N2CCOCC2)cc1NC(=O)CSc1nnc(NC2CC2)s1,-7.56%
11,COc1ccc(C(=O)OCc2cc(=O)n3ccsc3n2)cc1F,-8.98%
12,CCCNC(=O)c1c(N)n(-c2ccc(S(N)(=O)=O)cc2)c2nc3ccccc3nc12,0.593%
13,Oc1ccc(/C=N/Nc2nc(-c3ccccc3F)nc3ccccc23)c(O)c1,123% (active)
14,CCCc1cc(=O)[nH]c(SCC(=O)Nc2ccc(S(=O)(=O)N3CCCC3)cc2)n1,15.6%
15,CCCCn1c(SCC(=O)NCC2CCCO2)nc2ccc(N3CCOCC3)cc2c1=O (configuration not stated),34.5%
16,CCOC(=O)[C@H]1[C@H]2COc3ccccc3[C@@H]2N2C(=O)CN(Cc3ccccc3)C(=O)[C@@]12C,-9.72%
17,Cc1c(Cl)c([N+](=O)[O-])nn1Cc1ccc(C(=O)N/N=C\c2cc(Cl)ccc2O)o1,106% (active)
18,COc1cc(C=NNC(=O)c2cccnc2)ccc1OC(=O)c1ccccc1F,-6.57%
19,COc1cc2cc(C(=O)N/N=C/c3cccc(OC)c3OC)[nH]c2cc1OC,8.69%

row,SMILES,inhibition
1,COc1ccc(S(=O)(=O)N2CCCCCC2)cc1NC(=O)Cc1ccc(OC)c(OC)c1,-7.41%
2,O=C(COC(=O)C1CCCO1)Nc1nc(-c2ccc(F)cc2)cs1 (configuration not stated),-5.39%
3,CN(C(=O)c1cccc(NC(=O)Cc2ccc([N+](=O)[O-])cc2)c1)C1CCC1,1.28%
4,Cc1ccc(NC(=O)C2CC2)cc1S(=O)(=O)N1CCOCC1,-16%
5,Oc1ccccc1C1=NN(c2ccccc2)C(c2ccccc2)C1 (configuration not stated),84.6% (active)
6,O=c1cc(N2CCCCC2)c(-c2ccccc2)nn1Cc1cccc(F)c1,76.4% (active)
7,COc1ccc(-c2nn(-c3ccccc3)cc2/C=N/Nc2ccccn2)cc1OC,10.5%
8,Cc1cc(C)c(S(=O)(=O)N2CCC(C(=O)OCc3c(C)noc3C)CC2)c(C)c1,1.55%
9,CCc1cc(C(=O)Nc2nnc(C3CC3)s2)sc1C,-10.9%
10,C/C(=N\NC(=S)NC(C)C)c1ccc(C(C)(C)C)cc1,77.5% (active)
11,CN(C(=O)COC(=O)Cc1ccccc1[N+](=O)[O-])C1CCS(=O)(=O)C1 (configuration not stated),-16.1%
12,Cc1ccc(NNC(=O)c2c(F)cccc2Cl)cc1Cl,-4.9%
13,Cc1ccc(NS(=O)(=O)c2ccc(C(C)C)cc2)cc1S(=O)(=O)N1CCOCC1,-16.7%
14,C=CCC[C@@H](Cc1ccc(F)cc1)C(=O)O[C@H](CNC(=O)[C@H](CC=C)CC(=O)N(CCO)Cc1ccccc1)c1ccccc1,41.9%
15,COc1ccc(C(=O)OCC(=O)c2cc(C)n(CC3CCCO3)c2C)cc1[N+](=O)[O-] (configuration not stated),37.8%
16,COc1cc(OC)cc(-c2c(-c3ccc(F)cc3)c3cc(-c4ccc5cc[nH]c5c4)ccc3n2C)c1,14.4%
17,CCOC(=O)/C(C#N)=C/c1cn(CCC(=O)O)nc1-c1ccc(Br)cc1,-7.96%
18,COc1cccc(/C=N/Nc2ncc(C(F)(F)F)cc2Cl)c1O,102% (active)
19,CC(NC(=O)COC(=O)CCC(=O)c1ccc(Cl)cc1)c1ccccc1 (configuration not stated),-16.5%

row,SMILES,inhibition
1,CCOc1ccccc1Nc1nnc(SCC(=O)NCC2CCCO2)s1 (configuration not stated),-6.96%
2,CN(CC(=O)Nc1ccc(Cl)cc1)C(=O)c1ccc(COc2ccccc2)cc1,22.8%
3,COC(=O)/C=C\C(=O)Nc1cccc([N+](=O)[O-])c1,88.5% (active)
4,CCOC(=O)N1CCN(C(=O)COCc2cc(-c3ccc4c(c3)OCO4)on2)CC1,-12.8%
5,CC(C)=CCCC1(C)C=Cc2c(ccc3c2[nH]c2cc(O)c(C)cc23)O1 (configuration not stated),101% (active)
6,CC(C)(C)OC(=O)C[C@@H]1C/C=C\C[C@H](CC(=O)N[C@@H](CO)Cc2ccccc2)C(=O)N[C@H](Cc2ccccc2)COC1=O,-5.32%
7,CCOC(=O)N1CCN(C(=O)c2ccc(S(=O)(=O)Nc3cccc(C(F)(F)F)c3)cc2)CC1,8.22%
8,CN(CC(=O)NCCc1ccc(S(N)(=O)=O)cc1)CC(=O)Nc1ccc(F)c(F)c1F,-16.9%
9,CCOC(=O)/C(=C\c1ccc([N+](=O)[O-])cc1)C(=O)c1cc(C(C)=O)c(Nc2ccccc2)s1,88.4% (active)
10,O=C1c2cccc3cc(Br)cc(c23)C(=O)N1Nc1ccccc1,6.61%
11,Cc1ccc(NC(=S)NC(NC(=O)Cc2cccc3ccccc23)C(Cl)(Cl)Cl)cc1 (configuration not stated),192% (active)
12,O=C(CN1C(=O)NC2(CCCCCCC2)C1=O)NCc1ccc(F)cc1,-11.3%
13,Cn1nnnc1SCC(=O)Nc1cccc(S(=O)(=O)N2CCCCC2)c1,1.58%
14,O=C(O)/C=C/C(=O)Nc1ccc(F)cc1F,-20.2%
15,Cc1cc(C)n(-c2c(F)c(F)c(COC(=O)c3ccccc3)c(F)c2F)n1,3.98%
16,COCCNc1cc(-c2ccccc2)nc2cc(-c3cccc(F)c3)nn12,85.5% (active)
17,COc1ccc(CCNc2nc3ccc(C)cc3n3cnnc23)cc1OC,-23.4%
18,CCCc1cc(=O)[nH]c(SCC(=O)c2cc(C)n(CCC)c2C)n1,-3.32%
19,Cc1csc(NC(=O)NC2(C(F)(F)F)Oc3ccccc3O2)n1,36.6%
